In PubChem BioAssay (Tox21) one finds Potency and outcome data, which are given here for eight compounds.

Where “and” joins values, the source holds several entries; their conditions need not be identical. Equal entries are not always repeated. Inconclusive results are not listed. Some compounds were tested as several samples or in several runs, with calls that do not always agree. Calls of active or inactive are those of the source. Unless noted, calls follow the shape of the dose curve; as a rule, active = well fitted curve in the direction sought with a large enough effect in the repeat runs; inconclusive = weak or mixed curves; inactive = no such curve, though single readings can be large; an effect the other way counts as inactive or inconclusive.

For test [1], the target named is Retinoic acid receptor RXR-alpha (Homo sapiens) (UniProt P19793). Nature of the test: qHTS assay to identify small molecule agonists of the RXR signaling pathway (AID 1159527; calls by dose curve; also: nearly all actives have a fitted effect of over 35% in size; also: potency is read from the fitted curve at half-maximal effect). In short, it runs like this:
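Compounds in DMSO were added to RXR-alpha-UAS-bla HEK 293T cells kept in 2% charcoal-stripped serum, and incubated 16 hr at 37 C with 5% CO2. Reporter signal came from a 2 hr B/G FRET substrate step.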

A short description of test [2]: qHTS assay to identify small molecule agonists of the RXR signaling pathway - cell viability counter screen (AID 1159529).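 Also: HEK 293T cells carrying an RXR-alpha UAS beta-lactamase reporter; series mostly up to about 77 µM; nearly all actives have a fitted effect of over 50% in size.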 In short, it runs like this: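 Counter screen: CellTiter-Glo luminescence. Cells: RXR-alpha-UAS-bla HEK 293T. Medium: 2% charcoal-stripped FBS. Treatment: 16 h, 37 C. Reagent incubation: 30 min, RT.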
Test [3] can be described thus: qHTS assay to identify small molecule antagonists of the retinoid acid receptor (RAR) signaling pathway - cell viability counter screen (AID 1159551). Also: nearly all actives have a fitted effect of over 35% in size. In short, it runs like this:
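Measured by luminescent ATP detection, viability reflects C3RL4 cells treated 6 h at 37 C with test chemicals in the presence of 1 uM (final) retinol.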
A general note: qHTS replaces the single test concentration by a dilution series.

A short description of test [4]: qHTS assay to identify small molecule antagonists of the retinoic acid receptor (RAR) signaling pathway (AID 1159552; also: nearly all actives have a fitted effect of over 50% in size). In short, it runs like this:
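Antagonism of retinol-induced RARE reporter activity was measured in C3RL4 cells. Exposure to compounds and 1 uM final retinol lasted 6 hr at 37 C, with luminescence as endpoint.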

A short description of test [5]: qHTS assay to identify small molecule agonists of the retinoic acid receptor (RAR) signaling pathway (AID 1159553). The essentials: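 6 hr compound exposure (DMSO vehicle) of overnight-plated C3RL4 RARE-luc cells at 37 C; luminescence quantified after 30 min RT with luciferase reagent.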
The nature of test [6]: qHTS assay to identify small molecule antagonists of the estrogen related receptor (ERR) signaling pathway - cell viability counter screen (AID 1224818). Also: series mostly up to about 46 µM. The essentials: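 Compounds dissolved in DMSO were applied to ERR cells seeded at 2,000 per well 6 h earlier. Cell viability followed 17.5 h later via 30-min CellTiter-Fluor fluorescence.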
Test [7] in a line: qHTS assay to identify small molecule antagonists of the estrogen related receptor (ERR) signaling pathway (AID 1224819;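 also: luminescence from an ERR-driven luciferase reporter measured with One-Glo reagent; series mostly up to about 46 µM; nearly all actives have a fitted effect of over 50% in size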). The essentials: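 Compounds dissolved in DMSO were pin-transferred onto ERR cells that had been plated 6 h earlier, and cells were then incubated 18 h at 37 C; signal was luciferase luminescence via One-Glo.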
Test [8] can be described thus: qHTS assay to identify small molecule agonists of the estrogen related receptor (ERR) signaling pathway (AID 1224820). In short, it runs like this:
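Luminescence readout (One-Glo, 30 min RT) from NTP-supplied ERR cell line exposed to compounds for 18 h at 37 C. Cells seeded 2,000 per well and pre-incubated 6 h before pin-tool compound transfer.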

For test [9], the system named is estrogen-related receptor alpha (ERRalpha) with PGC-1alpha coactivator, human. Nature of the test: qHTS assay to identify small molecule antagonists of the estrogen related receptor signaling pathway with the pleiotropic PPARgamma coactivator (PGC) (AID 1224821; calls by dose curve;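 also: series mostly up to about 46 µM; lower luminescence signal means antagonism of PGC/ERR signalling; nearly all actives have a fitted effect of over 50% in size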). In short, it runs like this:
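PGC/ERR reporter cells; 6 h pre-incubation 37 C/5% CO2; pin-tool compound in DMSO, 18 h 37 C; One-Glo added, 30 min RT; luminescence read. qHTS antagonist mode.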

Test [10] in a line: qHTS assay to identify small molecule antagonists of the estrogen related receptor signaling pathway with the pleiotropic PPARgamma coactivator (PGC) cell viability counter screen (AID 1224822; also: series mostly up to about 46 µM). In short, it runs like this:
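Counter screen for cell viability: PGC/ERR cells, 6 h pre-incubation after plating, 17.5 h compound exposure at 37 C, fluorescence from CellTiter-Fluor after 30 min.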

Test [11] in a line: qHTS assay to identify small molecule agonists of the estrogen related receptor signaling pathway with the pleiotropic PPARgamma coactivator (PGC) (AID 1224823). In short, it runs like this: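 Luminescence readout (One-Glo, 30 min RT) from PGC/ERR cell line treated 18 h at 37 C with pin-tool-delivered DMSO compound solutions; cells plated 6 h before dosing. Quantitative HTS format.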

The nature of test [12]: qHTS assay to identify small molecule antagonists of the estrogen related receptor (ERR) signaling pathway from Tox21 library - cell viability counter screen (AID 1224834). Also: nearly all actives have a fitted effect of over 30% in size. The essentials: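 Seeded ERR cells were rested 6 h at 37 C/5% CO2 before compounds, positive and negative controls or DMSO were added. Incubation continued for 17.5 h, and viability was then quantified by CellTiter-Fluor fluorescence.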

Test [13] concerns the target Luciferin 4-monooxygenase (Photinus pyralis) (UniProt P08659). Nature of the test: qHTS assay to identify small molecule inhibitors of firefly luciferase (AID 1224835). Also: nearly all actives have a fitted effect of over 25% in size. Also: potency is read from the fitted curve at half-maximal effect. The essentials:
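Quantitative HTS format; KM concentrations of both substrates. Purified P. pyralis FLuc activity quantified from luminescence images.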

Test [14] is described as follows: qHTS assay to identify small molecule agonists of the constitutive androstane receptor (CAR) signaling pathway - cell viability counter screen (AID 1224836). Also: series mostly up to about 92 µM; nearly all actives have a fitted effect of over 45% in size. The essentials:
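Double-stable HepG2 hepatoma cells (hCAR plus CYP2B6-2.2kb) are treated for 23 h at 37 C with test compounds in 15-point concentration series. PK11195 at 0.75 uM final is co-added. Cell viability is quantified by CellTiter-Fluor.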

Test [15] can be described thus: qHTS assay to identify small molecule antagonists of the constitutive androstane receptor (CAR) signaling pathway - cell viability counter screen (AID 1224837). Also: series mostly up to about 92 µM; nearly all actives have a fitted effect of over 45% in size. The essentials: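 To flag cytotoxic false antagonists, HepG2 hCAR/CYP2B6-2.2kb cells were treated 23 hr with 15-concentration compound series and 50 nM CITCO at 37 C/5% CO2; CellTiter-Fluor fluorescence was the measured end point.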

For test [16], the target named is Nuclear receptor subfamily 1 group I member 3 (Homo sapiens) (UniProt Q14994). Nature of the test: qHTS assay to identify small molecule antagonists of the constitutive androstane receptor (CAR) signaling pathway (AID 1224838).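 Also: HepG2 cells stably expressing hCAR with CYP2B6 luciferase reporter stimulated by CITCO; nearly all actives have a fitted effect of over 40% in size.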 The essentials: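 Human hepatoma HepG2 cells expressing hCAR and a CYP2B6 promoter (2.2 kb) luciferase construct; compound titration (15 points) with 50 nM CITCO final, 24 h at 37 C/5% CO2; luminescence via ONE-Glo after 30 min at room temperature.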

Test [17] can be described thus: qHTS assay to identify small molecule antagonists of the estrogen related receptor signaling pathway with the pleiotropic PPARgamma coactivator (PGC) from Tox21 10K library - cell viability counter screen (AID 1224840; active = well fitted cell-killing curve with a large enough effect in the repeat runs, not every such curve was filed as active; also: nearly all actives have a fitted effect of over 40% in size). The essentials:
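Seeded PGC/ERR cells (2,000/well, 6 h, 37 C/5% CO2) get compound by pin tool; 17.5 h incubation at 37 C; CellTiter-Fluor added, 30 min, fluorescence measured.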

Test [18] is described as follows: qHTS assay to identify small molecule antagonists of the estrogen related receptor signaling pathway with the pleiotropic PPARgamma coactivator (PGC) from Tox21 10K library (AID 1224841; call rule not given here). In short, it runs like this:
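Test chemicals dissolved in DMSO were applied to pre-incubated (6 h) PGC/ERR cells at 2,000 cells/well for an 18 h, 37 C treatment; reporter luminescence was then read using One-Glo.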

A short description of test [19]: qHTS assay to identify small molecule agonists of the estrogen related receptor signaling pathway with the pleiotropic PPARgamma coactivator (PGC) from Tox21 10K library (AID 1224842). Also: nearly all actives have a fitted effect of over 15% in size. In short, it runs like this: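 PGC/ERR reporter cells (NTP line) were seeded 2,000 per well, rested 6 h at 37 C/5% CO2, then pin-dosed with compounds in DMSO for 18 h at 37 C; luciferase read by One-Glo luminescence after 30 min at room temperature.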

Test [20] concerns the target Nuclear receptor subfamily 1 group I member 3 (Homo sapiens) (UniProt Q14994). Nature of the test: qHTS assay to identify small molecule agonists of the constitutive androstane receptor (CAR) signaling pathway (AID 1224839). Also: nearly all actives have a fitted effect of over 15% in size. Also: potency is read from the fitted curve at half-maximal effect. In short, it runs like this:
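Readout: firefly luciferase luminescence via ONE-Glo. System: HepG2 double-stable for hCAR and CYP2B6-2.2kb. Conditions: 15-point compound titration, PK11195 at 0.75 uM final, 24 h incubation.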

Luciferin 4-monooxygenase (Photinus pyralis), sequence (P08659 whole entry, looked up): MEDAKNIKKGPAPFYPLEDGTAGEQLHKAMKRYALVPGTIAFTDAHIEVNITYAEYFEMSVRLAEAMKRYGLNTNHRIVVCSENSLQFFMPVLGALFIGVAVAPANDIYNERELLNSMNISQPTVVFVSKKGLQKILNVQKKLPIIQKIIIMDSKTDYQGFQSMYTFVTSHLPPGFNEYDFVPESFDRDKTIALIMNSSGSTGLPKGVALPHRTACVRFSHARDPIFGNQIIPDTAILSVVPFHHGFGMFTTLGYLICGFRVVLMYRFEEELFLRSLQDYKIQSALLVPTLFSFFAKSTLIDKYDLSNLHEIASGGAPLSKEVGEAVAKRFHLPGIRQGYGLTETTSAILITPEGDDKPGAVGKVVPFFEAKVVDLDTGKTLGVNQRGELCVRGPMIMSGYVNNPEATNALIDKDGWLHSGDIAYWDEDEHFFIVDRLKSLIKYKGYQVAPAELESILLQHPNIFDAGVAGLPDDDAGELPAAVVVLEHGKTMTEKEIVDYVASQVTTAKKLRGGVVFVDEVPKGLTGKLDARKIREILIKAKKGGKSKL
Nuclear receptor subfamily 1 group I member 3 (Homo sapiens), sequence (Q14994 whole entry, looked up): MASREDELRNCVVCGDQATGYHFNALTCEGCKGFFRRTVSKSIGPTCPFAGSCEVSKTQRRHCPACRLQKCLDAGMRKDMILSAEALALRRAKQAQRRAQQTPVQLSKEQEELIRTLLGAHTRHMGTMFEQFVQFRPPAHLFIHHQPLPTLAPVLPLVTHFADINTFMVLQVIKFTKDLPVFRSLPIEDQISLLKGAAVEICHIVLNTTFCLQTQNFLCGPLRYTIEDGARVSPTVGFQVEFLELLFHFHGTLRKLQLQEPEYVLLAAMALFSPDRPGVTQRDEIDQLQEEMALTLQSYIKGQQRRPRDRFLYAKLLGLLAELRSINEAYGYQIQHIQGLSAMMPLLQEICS
Retinoic acid receptor RXR-alpha (Homo sapiens), sequence (P19793 whole entry, looked up): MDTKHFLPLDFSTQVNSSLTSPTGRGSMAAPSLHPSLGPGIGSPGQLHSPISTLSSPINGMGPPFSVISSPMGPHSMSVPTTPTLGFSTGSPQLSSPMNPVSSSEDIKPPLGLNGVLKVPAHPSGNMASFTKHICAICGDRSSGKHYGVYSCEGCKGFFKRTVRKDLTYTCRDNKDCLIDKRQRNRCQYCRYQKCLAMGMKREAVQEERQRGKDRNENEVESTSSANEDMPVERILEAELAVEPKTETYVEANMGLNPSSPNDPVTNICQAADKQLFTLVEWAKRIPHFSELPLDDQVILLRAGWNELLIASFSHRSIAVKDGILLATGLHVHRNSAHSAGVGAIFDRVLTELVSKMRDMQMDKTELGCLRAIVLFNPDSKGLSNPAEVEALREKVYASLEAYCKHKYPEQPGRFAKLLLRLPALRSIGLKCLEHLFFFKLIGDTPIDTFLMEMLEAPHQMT

Consider `CC(C)c1cccc(C(C)C)c1O`, for which the Potency entry in test [1], in test [4], in test [5], in [12], in [13] and in test [14] was “inactive” each time. The Potency entry in test [15], in test [16], in test [17], in [18] and in test [19] was “inactive” in each case. Further, the result in test [2], in test [3], in [6], in test [7], in test [8] and in test [9] was inactive. Besides, the result in test [10] and in [11] was inactive.

For `Clc1cnc(Oc2ccc(Oc3ncc(Cl)cc3Cl)cc2)c(Cl)c1`, the Potency result in test [1], in test [4], in test [5], in test [12], in [13] and in test [14] was “inactive” throughout. The Potency entry in test [15], in test [16] and in test [20] was “inactive” throughout. Moreover, the outcome in [2], in test [3], in test [6] and in test [10] was inactive.

For the compound `O=P1(NCCCl)OCCCN1CCCl` (configuration not stated), the Potency result in [1], in [4], in test [5], in test [12], in test [13] and in [14] was “inactive” each time. Moreover, the Potency entry in [15], in test [16], in test [18] and in test [19] was “inactive” each time. Moreover, the call in test [2] and in test [3] was inactive.

Regarding `Cc1cccc(C)c1NC(=O)CN1CCCC1=O`, the Potency entry in [1], in test [4], in [5], in test [12], in [13] and in test [14] was “inactive” each time. Moreover, the Potency result in [15] and in test [17] was “inactive” each time. Also, the outcome in [2], in [3], in test [6] and in test [10] was inactive.

In the case of `CNC(=O)Oc1cccc2ccccc12`, the Potency entry in test [1], in test [4], in test [5], in [12], in [13] and in test [14] was “inactive” in each case. In addition, the Potency result in test [15], in [16] and in test [17] was “inactive” each time. In addition, the compound was classed as inactive in [2] and in test [3]. In test [20], the Potency was 61.1 µM (active) and inactive.

As to `N#Cc1ccccn1`, the Potency entry in test [1], in test [4], in [5], in test [12], in test [13] and in test [14] was “inactive” in each case. The Potency entry in [15], in test [16], in test [20] and in [17] was “inactive” each time. Further, the compound was called inactive in test [2] and in test [3].

With `CCOc1ccc(N)cc1`, the Potency was 11 µM (active) and inactive in [1]; “inactive and 79.6 µM (active)” in [13]. The call in test [2] and in test [3] was inactive. For the same compound, the Potency entry in test [4], in [5], in test [12], in [14], in [15] and in test [16] was “inactive” in each case. In addition, the Potency entry in test [20], in [17], in test [18] and in test [19] was “inactive” throughout.

With `O=C(O)Cc1ccccc1`, the Potency entry in [1], in [4], in test [5], in test [12], in test [13] and in [14] was “inactive” throughout. For the same compound, the Potency entry in test [15], in test [16], in test [20], in test [18] and in test [19] was “inactive” each time. In addition, the call in test [2] and in test [3] was inactive.
